This is a sample that favours compounds with a hit; in the whole collection about 5.6% have one here.
RORgamma inh: inhibitors of mouse ROR gamma transcriptional activity. P51450. Drosophila S2 Gal4-RORgamma UAS-luciferase reporter, 20 h. Potency, µM (series often up to 53.6 µM), inactives show at the top dose activity change, negative = inhibition, hits mostly inhibitors. 5.4% of 310,000 active. AID 2551; also: potency is read from the fitted curve at half-maximal effect; nearly all actives have a fitted effect of over 60% in size
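Luciferase reporter read in Schneider cells carrying Gal4-RORγ (mouse) and UAS-Photinus luciferase; cells given compound 1 h before 700 uM copper sulfate induction, then incubated 20 h at ambient temperature.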
PKM2 activator: PKM2 (human) enzyme activation; AID 1631; Potency, µM (titrated, usually from 57.5 µM), for inactives: top-dose activation, actives largely listed as activators; purified PKM2, Kinase-Glo ATP luminescence, activation; response scale: 0% is enzyme alone, no compound; 0.34% of 260,000 active; also: potency is read from the fitted curve at half-maximal effect; nearly all actives have a fitted effect of over 55% in size
Target sequence (P14618 whole entry, looked up): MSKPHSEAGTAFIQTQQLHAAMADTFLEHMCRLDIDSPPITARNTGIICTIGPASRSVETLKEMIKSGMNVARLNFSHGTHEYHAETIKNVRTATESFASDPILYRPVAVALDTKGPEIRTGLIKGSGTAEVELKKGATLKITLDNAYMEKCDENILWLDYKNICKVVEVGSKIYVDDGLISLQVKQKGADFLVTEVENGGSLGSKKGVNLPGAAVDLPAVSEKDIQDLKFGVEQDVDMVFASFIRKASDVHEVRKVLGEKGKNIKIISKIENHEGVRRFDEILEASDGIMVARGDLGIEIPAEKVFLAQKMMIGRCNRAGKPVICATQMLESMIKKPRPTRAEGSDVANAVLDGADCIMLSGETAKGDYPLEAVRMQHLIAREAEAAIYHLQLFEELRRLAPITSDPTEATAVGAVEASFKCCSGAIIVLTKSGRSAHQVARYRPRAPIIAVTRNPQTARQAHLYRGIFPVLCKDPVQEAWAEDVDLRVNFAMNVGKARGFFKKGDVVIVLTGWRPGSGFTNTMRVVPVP
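hPK-M2, >95% pure; 0.1 mM ADP / 0.5 mM PEP final; imidazole pH7.2 buffer w/ 7 mM MgCl2, 50 mM KCl; 1 h RT; Kinase-Glo lum. Intermediate enzyme activity for dual inhibitor/activator qHTS.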
CtBP-E1A blk: blocks the CtBP interaction with E1A. activity change, % (test concentration not listed). 0.49% of 340,000 active. AlphaScreen GST-E1A/His-CtBP binding, 1536-well; hits give low values; in the data active = activity change below about -65%; inconclusive = mostly about -30% to -63%
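In 5 uL wells, 23 nL compound meets equimolar GST-E1A and His-CtBP (5X stock 125 nM each) for 2 h, 37 °C. Beads (5X, 50 ug/mL) then 1 h, 37 °C, dark.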
Six1-Eya2 inh: inhibitors of human Six1/Eya2 interaction; activity change, % (concentration not given with the values); Q15475+O00167; 0.56% of 360,000 active; AlphaScreen GST-Six1/His-Eya2 binding, biochemical; hits give low values; in the data active = activity change below about -65%; inconclusive = mostly about -30% to -63%
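GST-Six1 + His-Eya2 (5X stock: 250/500 nM); Tris pH 8.0, 300 mM NaCl, 0.05% BSA, 0.02% Tween 20; GSH donor/Ni acceptor beads; 1 h 37 °C dark; AlphaScreen readout.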
Gal4-VP16 FLuc: Gal4-VP16 reporter inhibition counter-screen; Potency, µM (top dose mostly 53.6 µM), without a hit: top-dose activity, negative = inhibition, usual class: inhibitors; Drosophila S2 Gal4-VP16 UAS-luciferase, luminescence, 20 h; 3.5% of 310,000 active;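 also: Gal4-VP16 expression switched on by copper sulfate through the metallothionein promoter; potency is read from the fitted curve at half-maximal effect; nearly all actives have a fitted effect of over 50% in size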
Active calls of the source: *; ? = inconclusive; . = no result given; [ ] = another dose, or the depositor's remark. Unless noted, calls follow the shape of the dose curve; as a rule, active = well fitted curve in the direction sought with a large enough effect; inconclusive = small, poorly fitted or top-dose-only effect, or another doubt; inactive = no such curve, though single readings can be large; an effect the other way counts as inactive or inconclusive. % is scaled to controls: 0 for no effect and ±100 for the full control effect.

SMILES	RORgamma inh	PKM2 activator	CtBP-E1A blk	Six1-Eya2 inh	Gal4-VP16 FLuc
O=C(N/N=C/c1cc(Br)ccc1O)C(=O)Nc1ccccc1OC(F)(F)C(F)F	0.794µM*	2.0%	-14.5	-2.7	2.82µM*
CC(C)CN(C(=O)COc1ccc(-c2nnco2)cc1)C1CCS(=O)(=O)C1 (stereo unspecified)	-5.1%	-4.9%	0.1	2.2	0.9%
Cc1n[nH]c(=S)n(NC(=O)CC(=O)Nn2c(=S)[nH]nc(C)c2=O)c1=O	-36.6%	-35.8%	24.0	-87.3*	-24.4%
CNC(=S)Nc1cc(Cl)ccc1Oc1ccccc1	14.1µM*	-2.4%	16.8	16.6	?
COc1ccc(OC)c(S(=O)(=O)N2CCC(C(=O)NCc3ccccn3)CC2)c1	11.4%	-10.8%	1.8	9.2	7.5%
O=C(Cn1cc(C(F)(F)F)cc(Cl)c1=O)NCc1ccc(F)cc1	-3.0%	.	22.6	10.3	1.3%
CCOc1cccc(C(=O)Nc2ccc(N3CCCC3)cc2)c1	?	-0.9%	?	?	-5.9%
COc1ccc(OC)c(Nc2nc(-c3sc(N)nc3C)cs2)c1	-35.5%	7.4%	-67.6*	?	12.8%
CCOc1ccc2c(c1)nc(SCC(=O)c1cccs1)n2C	?	14.4%	0.7	2.9	4.9%
CN(NC(=O)c1ccccc1F)c1ncccc1[N+](=O)[O-]	10.8%	-4.4%	-12.2	1.1	4.0%
NC(CCc1ccccc1)c1csc(Nc2ccc(C(F)(F)F)cn2)n1 (stereo unspecified)	.	.	-12.9	-9.4	.
COc1ccc(N2C(=O)c3ccccc3C2=O)cc1	14.4%	-5.3%	0.0	-16.7	5.0%
CCC(C)[C@H](NC(=O)c1cc2cc(Cl)ccc2n1C)C(=O)N1CCC(C(=O)O)CC1 (stereo partly specified)	18.2%	.	8.7	0.1	4.2%
COc1cc([N+](=O)[O-])cc(/C=N/NC(=O)c2ccc(C)nc2)c1O	0.891µM*	-1.4%	-94.6*	-88.1*	0.631µM*
Cc1cc(C(=O)Cn2nc(C(=O)O)c3ccccc3c2=O)c(C)n1C1CC1	19.8%	-0.1%	-22.2	-6.5	-2.1%
CCCOC(=O)c1ccc(OCC(O)Cn2c(C)nc3ccccc32)cc1 (stereo unspecified)	?	8.1%	1.8	4.6	3.16µM*
Nn1c(SCC(=O)Nc2ccc(OC(F)F)cc2)nnc(Cc2ccccc2)c1=O	.	.	6.5	-8.0	.
Cc1ccccc1OCc1n[nH]c(=S)n1-c1cccc(Cl)c1	3.98µM*	0.3%[11.5 µM]	.	-2.2	4.47µM*
CC1CCC(C(C)C)C(OC(=O)Cn2c(-c3ccccc3)[n+](C)c3ccccc32)C1 (stereo unspecified)	?	0.3%	-3.8	-4.3	6.31µM*
Cc1noc(C)c1NC(=O)Nc1ccc2c(c1)C(=O)N([C@@H](C)CO)C[C@@H](C)[C@@H](CN(C)Cc1ccc3c(c1)OCO3)O2	.	.	2.4	-9.7	.
CCOc1ccc(-c2c(C(=O)N/N=C/c3ccoc3)nnn2-c2nonc2N)cc1	?	0.9%	-7.8	3.7	?
O=C(/C=C/Nc1ccc(F)cc1Br)c1ccccc1	2.51µM*	-30.5%	11.5	4.8	7.08µM*
CC1=NN(C(N)=S)C(=O)C1N=Nc1ccc(Cl)cc1 (stereo unspecified)	0.398µM*	-0.2%[11.5 µM]	3.8	-16.3	1.12µM*
c1ccc2[nH]c(CSc3nc4ccccc4s3)nc2c1	20µM*	9.7%	-2.4	7.6	?
COc1cccc(CNCc2cccnc2)c1OCc1ccccc1	-21.4%	-5.2%	-1.5	7.0	-13.8%
SMILES	RORgamma inh	PKM2 activator	CtBP-E1A blk	Six1-Eya2 inh	Gal4-VP16 FLuc
O=C(Nc1ccc2c(c1)nc1n2CCSC1)c1ccco1	2.24µM*	2.5%	-0.9	-4.9	3.16µM*
O=C1NC[C@@H](CCCCN2C[C@H](Cc3ccc(O)cc3)N(CCC3CCCCC3)C(=O)C2=O)N(CC2CCCCC2)C1=O	.	.	-26.8	-4.0	.
Cc1ccc(NC(=S)NC(NC(=O)c2ccco2)C(Cl)(Cl)Cl)cc1 (stereo unspecified)	11.2µM*	?	-3.9	-6.5	7.08µM*
CSc1cccc(NC(=S)N(CCC(C)C)C(C)c2ccncc2)c1 (stereo unspecified)	?	0.4%	.	-11.7	?
N#CCCN(C(=O)CN1CCN(S(=O)(=O)c2ccc(Cl)s2)CC1)c1ccc(F)cc1	.	.	2.0	-4.9	.
CC(C)(C)c1ccc(-c2csc(NNC3=NCCCCC3)n2)cc1	12.6µM*	1.1%	-6.4	-9.6	?
O=C(Cc1ccccc1)c1ccccn1	.	.	-5.3	-78.4*	.
O=[N+]([O-])c1ccc(S(=O)(=O)NCC(c2cccnc2)N2CCc3ccccc3C2)cc1 (stereo unspecified)	.	.	-4.9	-9.9	.
Cc1ccc(/C=N/n2c(-c3cccs3)n[nH]c2=S)cc1	2µM*	-3.0%	-10.8	?	?
CCCCN(C1CCS(=O)(=O)C1)S(=O)(=O)c1cc(C)ccc1C (stereo unspecified)	.	.	-1.8	8.2	.
CSc1ccccc1NC(=S)N/N=C/c1cccn1Cc1ccc(F)cc1	?	6.2%	0.0	?	?
CCC1CCCCN1C(=O)c1ccc([N+](=O)[O-])o1 (stereo unspecified)	-7.1%	.	-4.0	-7.1	9.7%
CC(C)(C)C(=O)COC(=O)c1cc(-c2cccnc2)nc2ccccc12	?	2.5%	2.2	-5.1	35.5µM*
CC(=O)N1CCN(c2ncnc3ccccc23)CC1	-27.6%	0.0%[11.5 µM]	-6.8	1.3	-5.0%
NC(=O)NNC1=Nc2cccc3cccc1c23	-34.6%	0.8%	0.0	1.2	-10.8%
O=C(CSc1n[nH]c(-c2cccs2)n1)N1CCN(S(=O)(=O)c2ccccc2)CC1	?	25.1µM*	-2.1	2.7	10.0%
COc1ccccc1-c1nnc(NC(=O)c2ccc(S(=O)(=O)N3CCOCC3)cc2)o1	0.708µM*	1.2%	-14.1	-22.7	0.631µM*
O=C(Nc1ccccc1Cl)c1ccc(S(=O)(=O)NCC2CCCO2)cc1 (stereo unspecified)	13.2%	1.2%	4.7	-0.9	-6.5%
CC1(C)Cc2c(cnn2-c2cccc(F)c2)C(NC(=O)C2CCOCC2)C1 (stereo unspecified)	30.2%	-1.8%	9.2	-3.8	-5.3%
CCCCCCCCCCCCCCCC[N+](C)(C)Cc1ccc(F)cc1	.	.	3.7	14.4	.
Cc1ccc(OCC(=O)N/N=C/c2cn(Cc3ccccc3)c3ccccc23)cc1	5.01µM*	-2.1%	.	-26.2	7.08µM*
CCSc1nc(-c2ccccc2)nc(C(Cl)Cl)n1	1.26µM*	-16.8%	20.1	17.1	10µM*
CCCCNC(=S)N(C)/N=C/c1sc(N2CCCCC2)nc1-c1cccs1	11.2µM*	1.5%	.	.	-5.3%
Cc1c(C(=O)N(C)C2CCCCC2)sc2nc3ccc(N)cc3n12	40.3%	.	.	.	-2.7%
COc1ccc(OCC(=O)N2CCN(S(=O)(=O)c3ccccc3[N+](=O)[O-])CC2)cc1	?	7.94µM*	0.0	-13.7	-1.8%
CCOC(=O)Cc1csc(NC(=S)NC(=O)c2ccc(F)cc2)n1	11.2µM*	-3.2%	11.8	-5.5	?

Screens (PubChem BioAssay)
